Screening data deposited in PubChem by The Scripps Research Institute Molecular Screening Center.
MITF primary: human MITF inhibition, primary screen; AlphaScreen MITF homodimerization, bead proximity signal; O75030; actives 0.91% (n = 650,000); inhibition, % at 2.6 µM; in the data active means inhibition above about 50%;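 further: 0% = vehicle wells with protein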
TEAD-YAP inh: TEAD-YAP interaction inhibition | inhibition, % at 9.12 µM | actives 1.4% (n = 640,000) | AID 1259422 | HEK-TIYL cells, TEAD-Gal4/YAP UAS-luciferase luminescence; in the data active means inhibition above about 32%;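 further: 0% = median of test compound wells and 100% = reference inhibitor wells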
GPR151 activ: activates the human receptor GPR151. Q8TDV0. PathHunter beta-arrestin GPR151 cells, luminescence. activation, % at 11.2 µM. actives 1% (n = 650,000). AID 1508602; in the data active means activation above about 4.9%;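 further: 0% = median of compound wells and 100% = cells with positive control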
FBW7 activator: activators of human E3 ligase FBW7. Q969H0. AlphaScreen FBW7–phospho-cyclin E peptide binding, activator screen. normalized activity (activation), % at 26.1 µM. actives 0.13% (n = 650,000); in the data active means normalized activity above about 1.9%;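 further: purified mutant Fbw7 with reduced substrate affinity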
Target sequence (Q969H0 whole entry, looked up): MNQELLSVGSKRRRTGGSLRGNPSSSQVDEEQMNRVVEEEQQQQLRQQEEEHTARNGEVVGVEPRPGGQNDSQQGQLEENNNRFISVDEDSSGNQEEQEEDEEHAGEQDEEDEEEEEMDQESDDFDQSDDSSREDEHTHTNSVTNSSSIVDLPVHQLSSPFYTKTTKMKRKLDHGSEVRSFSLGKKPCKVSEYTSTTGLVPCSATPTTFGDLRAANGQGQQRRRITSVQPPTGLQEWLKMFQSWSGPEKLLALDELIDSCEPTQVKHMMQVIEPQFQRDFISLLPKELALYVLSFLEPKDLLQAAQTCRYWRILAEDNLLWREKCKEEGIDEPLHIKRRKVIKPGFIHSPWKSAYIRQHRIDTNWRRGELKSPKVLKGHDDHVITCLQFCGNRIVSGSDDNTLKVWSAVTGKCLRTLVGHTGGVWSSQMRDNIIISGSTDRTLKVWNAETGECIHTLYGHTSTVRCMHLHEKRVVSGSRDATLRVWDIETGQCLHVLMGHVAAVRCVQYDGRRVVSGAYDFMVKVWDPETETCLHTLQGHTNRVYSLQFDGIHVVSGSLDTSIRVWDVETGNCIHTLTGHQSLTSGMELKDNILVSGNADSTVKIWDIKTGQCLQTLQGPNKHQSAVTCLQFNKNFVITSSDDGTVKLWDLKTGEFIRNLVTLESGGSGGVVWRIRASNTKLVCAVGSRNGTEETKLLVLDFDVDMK
Numbers without * were called inactive. An excerpt weighted towards active compounds, which were near 3.4% of everything screened.

What do the screens show for `COc1cc([N+](=O)[O-])ccc1NC(=S)Nc1ccc(Cl)cn1`?
MITF primary: -4; TEAD-YAP inh: 2; GPR151 activ: -2; FBW7 activator: 0

How did COc1cccc(C(=O)Nn2c(-c3ccc(C(C)(C)C)cc3)nc3ccccc3c2=O)c1 do in these assays?
MITF primary: 7; TEAD-YAP inh: 42*; GPR151 activ: 1; FBW7 activator: 0

What do the screens show for `COc1ccc(-c2ccc(=O)n(CC(=O)Nc3ccc(S(=O)(=O)N(C)C)cc3)n2)cc1`?
MITF primary: -6; TEAD-YAP inh: 5; GPR151 activ: 3; FBW7 activator: 0

Results for CC(=O)Nc1ccc(Nc2nc(NCCN3CCOCC3)nc3c2ncn3-c2ccsc2)cc1 ?
MITF primary: -5; TEAD-YAP inh: 51*; GPR151 activ: 0; FBW7 activator: 0

Results for CCCCCNC(=O)c1c[nH]c2ccc(S(=O)(=O)N(CC)c3cccc(C)c3)cc2c1=O ?
MITF primary: 8; TEAD-YAP inh: 4; GPR151 activ: 1; FBW7 activator: 0

Results for CCOc1ccc(Nc2ncnc3nc[nH]c23)cc1 ?
MITF primary: 2; TEAD-YAP inh: 51*; GPR151 activ: -2; FBW7 activator: 0

Results for COc1ccccc1-n1c(C)cc(/C=C2/C(=N)N3C=CSC3=NC2=O)c1C ?
MITF primary: 7; TEAD-YAP inh: 94*; GPR151 activ: 0; FBW7 activator: 0

How did CCOc1cc(C(Nc2cc(C)ccn2)c2ccc3cccnc3c2O)ccc1OCc1ccccc1 (configuration not stated) do in these assays?
MITF primary: 7; TEAD-YAP inh: 80*; GPR151 activ: 0; FBW7 activator: 0

What do the screens show for `COc1ccc(C2CC(=O)C3=C(C2)NC(C)=C(C(=O)OCc2ccccc2)C3c2ccc(OC)c(Br)c2)cc1` (configuration not stated)?
MITF primary: -12; TEAD-YAP inh: 48*; GPR151 activ: -1; FBW7 activator: 1

What do the screens show for `COC(=O)c1c(NC(=O)CSc2nnc3cc(C)c4ccccc4n23)sc2c1CCCC2`?
MITF primary: -8; TEAD-YAP inh: -6; GPR151 activ: 0; FBW7 activator: 0

How did C/C(=C/C(=O)C(F)(F)C(F)F)Nc1ccccc1 do in these assays?
MITF primary: 12; TEAD-YAP inh: 0; GPR151 activ: 2; FBW7 activator: 0

How did CCN1CCN(CCCOc2ccccc2F)CC1 do in these assays?
MITF primary: 33; TEAD-YAP inh: 1; GPR151 activ: 0; FBW7 activator: 0

What do the screens show for `O=C(Nc1ccccn1)c1ccc(-c2ccccc2)cc1`?
MITF primary: 3; TEAD-YAP inh: 75*; GPR151 activ: -3; FBW7 activator: 0

How did CCCn1c(COc2ccc(Cl)cc2Cl)nc2ccccc21 do in these assays?
MITF primary: 16; TEAD-YAP inh: -62; GPR151 activ: -1; FBW7 activator: 0

How did COc1cc(/C=N\NC(=O)Cc2cccs2)ccc1O do in these assays?
MITF primary: 5; TEAD-YAP inh: -22; GPR151 activ: -1; FBW7 activator: 0

What do the screens show for `CC(=O)c1c(C)[nH]c(C(=O)Nc2nc(C)cs2)c1C`?
MITF primary: -1; TEAD-YAP inh: 54*; GPR151 activ: -2; FBW7 activator: 0

How did COc1ccc(-c2nnc(SCC(=O)Nc3ccc(Br)cc3)o2)cc1 do in these assays?
MITF primary: 7; TEAD-YAP inh: 3; GPR151 activ: 1; FBW7 activator: 0

What do the screens show for `CCNc1cc(NCCNC(=O)COc2ccccc2)nc(C)n1`?
MITF primary: 7; TEAD-YAP inh: 3; GPR151 activ: 3; FBW7 activator: 0

What do the screens show for `COc1cccc(/C=N/Nc2nc3ccccc3nc2C)c1O`?
MITF primary: -92; TEAD-YAP inh: 63*; GPR151 activ: -1; FBW7 activator: 0

Results for CCN(C(=O)c1cnc2ccccn2c1=O)c1cccc(C)c1 ?
MITF primary: 4; TEAD-YAP inh: 4; GPR151 activ: 1; FBW7 activator: 0

Results for C=CCn1c(=NC(=O)CC)sc2cc(F)ccc21 ?
MITF primary: 4; TEAD-YAP inh: 3; GPR151 activ: 2; FBW7 activator: 0

What do the screens show for `Cc1cc(Nc2ccc(N3CCOCC3)cc2)nc(Nc2cccc(N(C)C)c2)n1`?
MITF primary: 3; TEAD-YAP inh: 54*; GPR151 activ: -1; FBW7 activator: 0

How did COc1ccc(COC(=O)C2=C(C)NC3=C(C(=O)CC(C)(C)C3)C2c2ccc(-c3ccccc3)cc2)cc1 (configuration not stated) do in these assays?
MITF primary: 5; TEAD-YAP inh: 15; GPR151 activ: -1; FBW7 activator: 0

How did CCOC(=O)N1CCc2c(sc(NC(=O)/C=C/c3ccccc3)c2C#N)C1 do in these assays?
MITF primary: -9; TEAD-YAP inh: 35*; GPR151 activ: -2; FBW7 activator: 0

How did COc1ccc(-c2nc(NCCc3ccc(O)cc3)c3[nH]cnc3n2)cc1 do in these assays?
MITF primary: 2; TEAD-YAP inh: 59*; GPR151 activ: 1; FBW7 activator: 0

Results for O=[N+]([O-])c1ccc(N2CCN(c3ccc([N+](=O)[O-])c4cccnc34)CC2)cc1 ?
MITF primary: 21; TEAD-YAP inh: 1; GPR151 activ: -1; FBW7 activator: 2.3*

How did O=c1[nH]c(N2CCOCC2)nc2c1CCN(Cc1ccccc1)C2 do in these assays?
MITF primary: 7; TEAD-YAP inh: 6; GPR151 activ: 0; FBW7 activator: 2.7*

Results for COc1ccc(CCNC(=O)c2csc(Nc3nc4ccccc4n3C)n2)cc1 ?
MITF primary: 10; TEAD-YAP inh: 2; GPR151 activ: 1; FBW7 activator: 0

How did Cc1c(Cl)cccc1N(CC(=O)NCc1ccncc1)S(C)(=O)=O do in these assays?
MITF primary: -7; TEAD-YAP inh: 9; GPR151 activ: 0; FBW7 activator: 0

Results for C=C(C)CN1C(=O)NC(CC)(C2CCN(CC3=CC[C@H]4C[C@@H]3C4(C)C)CC2)C1=O (some centres not stated) ?
MITF primary: 11; TEAD-YAP inh: 43*; GPR151 activ: 2; FBW7 activator: 0

How did Cn1c(SCC(=O)NCc2cccs2)nnc1-c1cccs1 do in these assays?
MITF primary: 8; TEAD-YAP inh: 10; GPR151 activ: -1; FBW7 activator: 0

Results for c1ccc2sc(Nc3nc4ccccc4s3)nc2c1 ?
MITF primary: -12; TEAD-YAP inh: -67; GPR151 activ: 0; FBW7 activator: 0

How did CCCCN(C)c1nnc(NC(=O)Nc2ccccc2OC)s1 do in these assays?
MITF primary: 1; TEAD-YAP inh: -14; GPR151 activ: 1; FBW7 activator: 0

How did Cc1c(C(=O)NN=C2c3ccccc3-c3ccccc32)nc2ccccn12 do in these assays?
MITF primary: 12; TEAD-YAP inh: -8; GPR151 activ: -1; FBW7 activator: 0

Results for Cc1ccc(-c2cccc3cnc(Nc4ccc(-n5cnc(N6CCOCC6)n5)cc4)nc23)cn1 ?
MITF primary: 1; TEAD-YAP inh: 49*; GPR151 activ: 0; FBW7 activator: 1
